Screening data as filed in PubChem.
tim23-1 inh: tim23-1 yeast growth inhibition | S. cerevisiae tim23-1 growth, BacTiter-Glo luminescence, 24 h | inhibition, % at 20 µM | AID 463212 | actives 1.3% (n = 330,000);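 active means growth inhibition of the mutant yeast at or above 50%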;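 further: temperature-sensitive mutant grown at 25 °C; plate controls were DMSO-treated mutant yeast for no effect and medium wells lacking yeast for full effect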
NALP3 yeast inh: inhibitors of NALP3 inflammasome in yeast. Yeast reconstituted NLRP3/ASC/caspase-1, beta-gal luminescence, 24 h. inhibition, % at 10 µM. actives 0.39% (n = 330,000);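 active means inhibition of 50% or more; inactive means inhibition below 50%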;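 further: plate controls were induced DMSO wells for no effect and uninduced yeast grown without galactose for full effect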
NALP1 yeast inh: inhibitors of NALP1 inflammasome in yeast; S. cerevisiae NALP1/ASC/caspase-1 growth, X-gal OD620, 72 h; inhibition, % at 10 µM; actives 0.61% (n = 280,000); in the data active means inhibition mostly above about 24%, no sharp cut-off; inactive means mostly below about 32%
tim10-1 inh: tim10-1 yeast growth inhibition | S. cerevisiae tim10-1 ts strain growth, BacTiter-Glo, 24 h | inhibition, % at 20 µM | actives 2.2% (n = 330,000) | AID 463190;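 active means inhibition of at least 40%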;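 further: mutant grown at 25 °C; 0% = DMSO wells with yeast and 100% = wells holding no yeast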
TIM10 inh: TIM10 yeast growth inhibition | S. cerevisiae TIM10 strain growth, BacTiter-Glo luminescence, 24 h | inhibition, % at 10 µM | actives 1.4% (n = 330,000);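 active means inhibition of 40% or more at the single tested concentration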;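 further: wild-type TIM10 isogenic control strain grown at permissive 25 °C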
tim10-1 conf: confirmation of tim10-1 mutant yeast growth inhibitors; shares compounds with tim10-1 inh; S. cerevisiae tim10-1 ts strain growth, BacTiter-Glo, 24 h; inhibition, % at 20 µM; actives 56% (n = 7,400); AID 463213;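 active means inhibition of yeast growth at or above a set limit in either of two repeat tests at 20 µM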;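 further: tim10-1 mutant grown at permissive 25 °C to find synthetic lethal compounds; 0% = DMSO yeast wells and 100% = medium wells without yeast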
* = called active by the depositor; nt = no result shown. Sampled rows, rich in hits. Any-hit rate of the full collection: about 4%.

SMILES | tim23-1 inh | NALP3 yeast inh | NALP1 yeast inh | tim10-1 inh | TIM10 inh | tim10-1 conf
COC(=O)COc1ccc(-c2nccc(-c3ccc(Br)cc3)n2)cc1 | 22.3 | -1.0 | -8.8 | -12.7 | 8.4 | nt
CN(C)C(=O)CSc1nnc(-c2cc(-c3cccs3)nc3ccccc23)o1 | 33.7 | 30.8 | 20.8 | 40.4* | 31.8 | 38.2*
Cc1ccc(OCC(=O)O/N=C(\N)Cc2cccs2)cc1C | 38.1 | 38.5 | nt | 43.8* | 22.5 | 28.5
Cc1ccc(Nc2n[nH]c(C)c2[N+](=O)[O-])cc1 | -11.6 | 39.9 | 25.5 | -14.3 | -11.4 | nt
CC(=O)SC1CC(=O)N(c2ccc(C(C)(C)C)cc2)C1=O (stereo not given) | 43.2 | 22.2 | nt | 55.4* | 35.7 | 52.9*
COc1ccc(S(=O)(=O)NN(C)c2ncc(C(F)(F)F)cc2Cl)cc1 | 15.1 | 3.1 | -1.9 | 40.3* | 7.3 | 14.9
COc1ccccc1C(=O)Nc1ccc(S(=O)(=O)N2CCCCC2)cc1 | 12.6 | 8.3 | 7.9 | 48.0* | 25.7 | 39.8*
C=C1CCC[C@]2(C)C[C@H]3OC(=O)C(CN[C@@H](C)c4ccccc4)[C@H]3CC12 (stereo not given in full) | nt | nt | 16.9 | nt | nt | nt
Cc1ccsc1CN(C)CC(=O)Nc1ccccc1C(=O)NC1CC1 | 9.2 | 14.0 | nt | 8.0 | 8.4 | nt
CCS(=O)(=O)N1CCC2(CC1)OCCN2S(=O)(=O)c1ccc(OC)cc1 | 4.6 | 12.0 | nt | -8.4 | -2.1 | nt
CCO[C@H]1OC(C(=O)NCc2ccccc2)=C[C@@H](C(C)(C)C)[C@@H]1CCCO | 14.9 | 6.6 | nt | 9.2 | 3.8 | nt
CC(C)[C@@]1(c2ccccc2)ON(c2ccccc2C(F)(F)F)C1=O | 5.7 | 2.9 | nt | -46.4 | 0.5 | nt
CC(=O)Nc1ccc(N(C(=O)c2ccco2)C(C(=O)NC2CCCC2)c2ccncc2)cc1 (stereo not given) | -3.0 | 18.2 | 9.7 | -13.5 | 5.2 | nt
CC(=O)Nc1cc(C(F)(F)F)ccc1OCCOc1ccccc1 | 42.0 | 18.8 | nt | 46.8* | 5.7 | 25.2
Cc1cc(/C=C2\Sc3ccccc3N2C)cc(C)[n+]1CC1CCCO1 (stereo not given) | 23.3 | 10.8 | 12.6 | 57.1* | 19.8 | 26.4
O=C(Nc1cc(Br)ccc1O)c1cc(-c2ccco2)on1 | nt | nt | 16.6 | nt | nt | nt
CCN1CCN(C(=O)c2ccc3c(c2)c(C)c(C)n3Cc2ccccc2)CC1 | 14.2 | -4.0 | -2.3 | 18.8 | 2.8 | nt
Cc1ccc(NC(=O)CSCC(=O)N(C)CC(=O)Nc2ccccc2C(F)(F)F)cc1 | -9.3 | 4.1 | nt | 6.3 | 3.3 | nt
O=C(CCC(=O)N1CCN(c2ccc(Cl)c(Cl)c2)CC1)c1ccccc1 | 22.5 | 5.0 | 25.0 | 42.1* | 10.0 | 14.6
CCOc1ccc(N(CC(=O)N2CCCCC2)S(=O)(=O)c2ccc(Cl)cc2)cc1 | 28.7 | 11.6 | -0.5 | 12.2 | 27.8 | nt
Cc1ccc(-c2cc(-c3ccccc3)[nH]c(=S)c2C#N)cc1 | 35.7 | -1.0 | 30.2 | 54.3* | 2.4 | 25.9
COCc1ccc(C(=O)N2CCCC(C(=O)c3cc(F)ccc3F)C2)s1 (stereo not given) | 24.3 | 17.7 | 13.3 | 14.7 | -9.4 | nt
O=C(CSc1nc2ccccc2[nH]1)c1ccccc1F | 21.1 | 14.5 | 20.4 | 20.7 | 9.8 | nt
Cc1cccc(NC(=O)c2cc(-c3ccco3)nc3ccccc23)n1 | 26.4 | 14.8 | -10.6 | 41.0* | 25.5 | 17.1
CS(=O)(=O)c1ccc(Cl)c(C(=O)OCC(=O)NC2CCCCCCC2)c1 | 19.0 | -1.2 | nt | 1.5 | -4.3 | nt
SMILES | tim23-1 inh | NALP3 yeast inh | NALP1 yeast inh | tim10-1 inh | TIM10 inh | tim10-1 conf
CNC(=O)c1sc(-c2ccccc2)nc1C | -11.9 | 12.9 | -15.5 | -6.3 | 6.2 | nt
CC(c1ccco1)N(C(=O)c1ccccc1NS(=O)(=O)c1cccc([N+](=O)[O-])c1)c1ccccn1 (stereo not given) | 32.1 | 2.5 | 21.6 | 41.7* | 39.8 | 33.8*
CCOC(=O)c1cc2c(ccc3nc(C)c(C)c32)[nH]c1C | 18.4 | 6.5 | 16.0 | 49.8* | 24.4 | 13.2
C/C=C(\C)CN1CCC(Oc2cccc(C(=O)NCc3ccccn3)c2)CC1 | -5.6 | -1.2 | 8.0 | -11.8 | -7.3 | nt
COc1cccc(-n2cc(-c3ccc(F)cc3)[nH]c2=S)c1 | 48.2 | 21.6 | -15.2 | 46.0* | 26.4 | 14.0
CCCCN1/C(=C/c2ccc3ccccc3[n+]2CC)Sc2ccccc21 | 39.5 | 14.3 | 10.3 | 60.0* | -44.8 | 57.2*
Cc1ccc(C(=O)OCC(=O)NC2CCCC(C)C2C)cc1S(=O)(=O)N1CCCCC1 (stereo not given) | 13.7 | 19.1 | nt | 9.2 | 19.8 | nt
Cc1ccc(CN(Cc2ccco2)C(=S)Nc2ccccc2C)cc1 | 10.4 | 18.4 | 15.7 | 42.2* | 10.1 | 26.0
COc1ccc(C(=O)N2CCC3(CC2)NCCc2[nH]cnc23)cc1OC | 5.3 | 3.5 | 21.7 | -3.8 | 9.8 | nt
N/C(=N\OC(=O)c1cccc(Cl)c1)c1ccncc1 | 22.4 | 1.9 | -16.7 | 42.2* | 20.1 | 30.4*
COc1ccc(C(=O)C2CCCN(Cc3cc(C)c(O)c(C)c3)C2)c(OC)c1 (stereo not given) | 14.1 | 5.6 | 28.8 | 2.7 | 9.9 | nt
COc1ccc(CN(CC2CCCO2)C(=O)c2cc3sccc3n2C)c(OC)c1 (stereo not given) | 21.7 | 3.7 | 11.5 | 45.3* | 31.6 | 29.4
Cc1ccc(-c2[nH]nc3c2C(C)C(C#N)=C(N)O3)cc1 (stereo not given) | 37.5 | 15.0 | 29.7 | 40.5* | 39.8 | 32.5*
Cn1c(N)c(C(=O)CSc2nnc(-c3ccccc3F)n2N)c(=O)n(C)c1=O | -8.0 | -20.1 | nt | -12.5 | -8.3 | nt
COc1ccc(C(=O)NC(=S)NCc2ccccc2)cc1 | 40.2 | 17.3 | -0.1 | 34.3 | 21.0 | nt
OCC1CCCN(c2nc(CN3CCCCC3)nc3scc(-c4ccccc4)c23)C1 (stereo not given) | 32.1 | 11.1 | 9.5 | 40.2* | 17.1 | 14.3
O=C(O)c1c2c(nc3ccccc13)/C(=C/c1cccc([N+](=O)[O-])c1)CCC2 | nt | nt | -13.8 | nt | nt | nt
Cc1ccc(CN2CCSc3ccc(C(=O)N4CCOCC4)cc32)cc1 | 37.7 | 20.7 | 6.0 | 41.0* | 4.4 | 15.2
COc1ccc(/C=C/C(=O)c2ccc(OC)cc2OC)c(OC)c1 | 17.6 | 11.4 | 3.9 | 2.6 | -3.2 | nt
O=C(NNC(=S)Nc1ccc(Br)cc1)c1ccccc1Br | 33.2 | 28.6 | 4.7 | 46.0* | 35.7 | 28.1
CCOCCOC(=O)c1cccc2c1-c1ccccc1C2=O | 15.0 | 5.3 | 0.3 | 14.8 | 11.1 | nt
Cc1ccc(-c2n[nH]c(=S)n2Cc2ccccc2)cc1 | 23.8 | 19.7 | 1.8 | 31.7 | 39.4 | nt
